Test results: PubChem BioAssay AID1159580 (chemical genetic matrix, 2015)
“And” between values parts separate entries of the source, which are not always exact repeats. Equal entries are not always repeated. The whole screen tested about 5,500 compounds, of which about 2,000 (36%) were called active. Inconclusive results (about 18%) are left out. Cut-off read from the data, not from the text of the source: active = normalized growth mostly below about 0.91 (no sharp cut-off); inconclusive = no clear call, values can overlap the other calls; inactive = mostly above about 0.92. The list shows a part of the results.

Assay: chemical genetic growth profiling, strain panel (AID 1159580);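 note: tested at 20 µM; growth read once vehicle control cultures reached saturation at 30 °C; 1 = growth at the plate median or of vehicle wells; lower values mean less growth of the strain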
Conditions: growth OD

Measured: normalized growth

Cc1ncc(CNC(=O)N(CCCl)N=O)c(N)n1
inactive: S. cerevisiae deletion strains, locus YJR075W, strain HOC1, hits give low values 1.01 | S. cerevisiae deletion strains, locus YKL009W, strain mrt4, hits give low values 0.976 | S. cerevisiae deletion strains, locus YKL068W, hits give low values 1 | S. cerevisiae deletion strains, locus YKL085W, strain MDH1 (second series), hits give low values 0.996 | S. cerevisiae deletion strains, locus YKL085W, strain MDH1, hits give low values 0.996 | S. cerevisiae deletion strains, locus YKL160W, strain elf1, hits give low values 0.996 | S. cerevisiae deletion strains, locus YKL190W, strain CNB1, hits give low values 1.01 | S. cerevisiae deletion strains, locus YKR001C, strain vps1, hits give low values 0.974 | S. cerevisiae deletion strains, locus YKR026C, strain gcn3, hits give low values 1.02 | S. cerevisiae deletion strains, locus YKR091W, strain srl3, hits give low values 1 | S. cerevisiae deletion strains, locus YLL001W, strain dnm1, hits give low values 0.97 | S. cerevisiae deletion strains, locus YLL026W, hits give low values 1.01 | S. cerevisiae deletion strains, locus YLL041C, strain sdh2, hits give low values 1.01 | S. cerevisiae deletion strains, locus YLR027C, strain aat2, hits give low values 0.99 | S. cerevisiae deletion strains, locus YLR039C, strain RIC1, hits give low values 1.04 | S. cerevisiae deletion strains, locus YLR058C, strain SHM2, hits give low values 1.02 | S. cerevisiae deletion strains, locus YLR102C, strain apc9, hits give low values 0.983 | S. cerevisiae deletion strains, locus YLR113W, strain HOG1, hits give low values 0.982 | S. cerevisiae deletion strains, locus YLR221C, strain rsa3, hits give low values 1.03 | S. cerevisiae deletion strains, locus YLR258W, strain gsy2, hits give low values 1 | S. cerevisiae deletion strains, locus YLR262C, strain YPT6 (second series), hits give low values 1.07 | S. cerevisiae deletion strains, locus YLR262C, strain YPT6, hits give low values 1.03 | S. cerevisiae deletion strains, locus YLR268W, strain sec22, hits give low values 0.983 | S. cerevisiae deletion strains, locus YLR320W, strain mms22, hits give low values 1.03 | S. cerevisiae deletion strains, locus YLR330W, strain CHS5, hits give low values 1.02 | S. cerevisiae deletion strains, locus YLR342W, strain FKS1 (second series), hits give low values 1.01 | S. cerevisiae deletion strains, locus YLR342W, strain FKS1, hits give low values 1.02 | S. cerevisiae deletion strains, locus YLR357W, strain rsc2, hits give low values 1.02 | S. cerevisiae deletion strains, locus YLR370C, strain arc18, hits give low values 1.01 | S. cerevisiae deletion strains, locus YLR371W, strain rom2, hits give low values 0.981 | S. cerevisiae deletion strains, locus YLR384C, strain iki3, hits give low values 1.03 | S. cerevisiae deletion strains, locus YLR418C, strain cdc73, hits give low values 0.965 | S. cerevisiae deletion strains, locus YML016C, strain PPZ1, hits give low values 1.02 | S. cerevisiae deletion strains, locus YML120C, strain ndi1, hits give low values 0.991 | S. cerevisiae deletion strains, locus YML124C, strain tub3, hits give low values 0.989 | S. cerevisiae deletion strains, locus YMR058W, strain fet3, hits give low values 1.02 | S. cerevisiae deletion strains, locus YMR078C, strain ctf18, hits give low values 0.964 | S. cerevisiae deletion strains, locus YMR125W, strain sto1, hits give low values 1 | S. cerevisiae deletion strains, locus YMR129W, hits give low values 1.02 | S. cerevisiae deletion strains, locus YMR205C, strain PFK2, hits give low values 1.01 | S. cerevisiae deletion strains, locus YMR223W, strain ubp8, hits give low values 0.994 | S. cerevisiae deletion strains, locus YMR231W, strain pep5, hits give low values 1 | S. cerevisiae deletion strains, locus YMR263W, strain SAP30, hits give low values 1.01 | S. cerevisiae deletion strains, locus YMR307W, strain GAS1, hits give low values 0.992 and 1.01 | S. cerevisiae deletion strains, locus YNL067W, strain RPL9B, hits give low values 1.01 | S. cerevisiae deletion strains, locus YNL071W, strain lat1, hits give low values 1.01 | S. cerevisiae deletion strains, locus YNL128W, strain TEP1, hits give low values 1.01 and 1 | S. cerevisiae deletion strains, locus YNL153C, strain GIM3, hits give low values 1.02 and 0.991 | S. cerevisiae deletion strains, locus YNL175C, strain NOP13, hits give low values 0.997 | S. cerevisiae deletion strains, locus YNL183C, strain NPR1, hits give low values 0.913 | S. cerevisiae deletion strains, locus YNL197C, strain WHI3, hits give low values 0.999 | S. cerevisiae deletion strains, locus YNL209W, strain ssb2, hits give low values 0.992 | S. cerevisiae deletion strains, locus YNL224C, strain SQS1, hits give low values 1.01 | S. cerevisiae deletion strains, locus YNL233W, strain BNI4, hits give low values 1.01 | S. cerevisiae deletion strains, locus YNL248C, strain rpa49, hits give low values 1.02 | S. cerevisiae deletion strains, locus YNL250W, strain rad50, hits give low values 0.972 | S. cerevisiae deletion strains, locus YNL271C, strain bni1, hits give low values 0.979 | S. cerevisiae deletion strains, locus YNL298W, strain CLA4, hits give low values 0.996 | S. cerevisiae deletion strains, locus YNL307C, strain MCK1, hits give low values 1 | S. cerevisiae deletion strains, locus YNL322C, strain KRE1 (second series), hits give low values 0.937 | S. cerevisiae deletion strains, locus YNL322C, strain KRE1, hits give low values 1.01 | S. cerevisiae deletion strains, locus YNR049C, strain mso1, hits give low values 1.02 | S. cerevisiae deletion strains, locus YNR052C, strain pop2, hits give low values 0.983 | S. cerevisiae deletion strains, locus YOL006C, strain TOP1, hits give low values 1.02 | S. cerevisiae deletion strains, locus YOL012C, strain htz1 1.04 | S. cerevisiae deletion strains, locus YOL147C, strain pex11, hits give low values 0.978 | S. cerevisiae deletion strains, locus YOR001W, strain rrp6, hits give low values 1.03 | S. cerevisiae deletion strains, locus YOR061W, strain CKA2, hits give low values 1.02 | S. cerevisiae deletion strains, locus YOR069W, strain VPS5, hits give low values 1.02 | S. cerevisiae deletion strains, locus YOR070C, strain gyp1, hits give low values 1.03 | S. cerevisiae deletion strains, locus YOR080W, strain dia2, hits give low values 1.01 | S. cerevisiae deletion strains, locus YOR083W, strain WHI5 (second series), hits give low values 1.01 | S. cerevisiae deletion strains, locus YOR083W, strain WHI5, hits give low values 0.979 | S. cerevisiae deletion strains, locus YOR106W, strain vam3, hits give low values 0.959 | S. cerevisiae deletion strains, locus YOR136W, strain idh2, hits give low values 0.981 | S. cerevisiae deletion strains, locus YOR144C, strain elg1, hits give low values 0.978 | S. cerevisiae deletion strains, locus YOR184W, strain ser1, hits give low values 0.989 | S. cerevisiae deletion strains, locus YOR231W, strain MKK1, hits give low values 0.953 | S. cerevisiae deletion strains, locus YOR265W, strain rbl2, hits give low values 1.01 | S. cerevisiae deletion strains, locus YOR270C, strain vph1, hits give low values 1.03 | S. cerevisiae deletion strains, locus YOR290C, strain snf2, hits give low values 0.993 | S. cerevisiae deletion strains, locus YOR316C, strain cot1, hits give low values 0.99 | S. cerevisiae deletion strains, locus YPL051W, strain arl3, hits give low values 0.974 | S. cerevisiae deletion strains, locus YPL055C, strain LGE1, hits give low values 1.02 | S. cerevisiae deletion strains, locus YPL078C, strain atp4, hits give low values 0.98 | S. cerevisiae deletion strains, locus YPL106C, strain sse1, hits give low values 1.02 | S. cerevisiae deletion strains, locus YPL240C, strain hsp82, hits give low values 1.01 | S. cerevisiae deletion strains, locus YPL241C, strain CIN2, hits give low values 1.02 | S. cerevisiae deletion strains, locus YPL256C, strain CLN2, hits give low values 0.989 | S. cerevisiae deletion strains, locus YPR119W, strain clb2, hits give low values 0.978 | S. cerevisiae deletion strains, locus YPR141C, strain kar3, hits give low values 0.987 | S. cerevisiae deletion strains, locus YPR163C, strain tif3, hits give low values 0.98 | S. cerevisiae deletion strains, locus YPR167C, strain met16, hits give low values 0.982 | S. cerevisiae deletion strains, strain wtn01, hits give low values 0.987 | S. cerevisiae strains, strain wild type, hits give low values 1.01
active: S. cerevisiae deletion strains, locus YML032C, strain rad52, hits give low values 0.903
